# Bioassay records: PubChem BioAssay, National Center for Advancing Translational Sciences (NCATS)
# PNC assembly inh: High Content Assay for Compounds that inhibit the Assembly of the Perinucleolar Compartment; PC3M PTB-GFP, PNC prevalence imaging, 16 h; hits give low values; activity change (PNC), negative = inhibition, % at 10 µM; 140,000 compounds, 3.1% hits;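 active = readout at or below -70, meaning at least 70% loss of cells showing the perinucleolar compartment, a nuclear body marking cancer cells; inconclusive = readout between -30 and a set limit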;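 note: plate controls were DMSO wells for no effect and camptothecin positive control wells for full effect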
#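 PC3M cells stably expressing PTB-GFP, 750–1000 cells/well, treated 16 h at 37 °C with compound (23 nl of library stock), in duplicate. After paraformaldehyde fixation and Hoechst stain, imaged at 20x; PNC prevalence scored by image analysis.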
# HPGD block: qHTS Assay for Inhibitors of HPGD (15-Hydroxyprostaglandin Dehydrogenase); 15-hydroxyprostaglandin dehydrogenase [NAD(+)] (Homo sapiens), P15428; purified HPGD, NADH fluorescence kinetic, PGE2 substrate; Potency, µM, inactives show at the highest dose activity change, negative = inhibition, usual class: inhibitors; 150,000 compounds, 4.3% hits; note: potency is the fitted concentration of half-maximal effect
# Target sequence (P15428 whole entry, looked up): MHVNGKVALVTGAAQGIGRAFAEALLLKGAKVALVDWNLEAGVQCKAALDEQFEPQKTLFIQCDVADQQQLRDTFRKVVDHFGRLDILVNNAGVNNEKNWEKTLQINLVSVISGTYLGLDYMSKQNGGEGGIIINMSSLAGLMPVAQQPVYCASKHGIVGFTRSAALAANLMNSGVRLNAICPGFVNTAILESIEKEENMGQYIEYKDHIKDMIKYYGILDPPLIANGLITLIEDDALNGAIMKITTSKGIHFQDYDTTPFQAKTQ
#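 20 nM HPGD preincubated 15 min at room temperature with compound in 50 mM Tris-HCl pH 8, 0.01% Tween 20. Started with 1 mM NAD+ and 30 uM prostaglandin E2; NADH fluorescence (360/450 nm) read 5 times over 30-s intervals, last minus first.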
# LMNA splice mod: qHTS Assay for Modulators of Lamin A Splicing; 200,000 compounds, 0.01% hits; HeLa LMNA splicing GFP/RFP minigene ratio, 48 h; Potency, µM (top dose mostly 46.1 µM), for the others: top-dose ratio change, negative = inhibition, usual class: inhibitors; active = well fitted inhibition curve with a large enough effect in the signal ratio, with a control signal flat, not every such curve was filed as active; inconclusive = small, poorly fitted or top-dose-only effect, or effect the other way, or a change in a side signal; the % refers to the signal ratio; note: potency is the fitted concentration of half-maximal effect
#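 S3 HeLa stable clones carrying a lamin A-EGFP splicing minigene plus DsRed2 were seeded at 600 cells/well in Opti-MEM with 2% FBS, pin-dosed and incubated 48 h at 37°C. Acumen cytometry (488 nm) gave the GFP/RFP total-intensity ratio.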
# KinaseGlo FLuc: Counterscreen for Luciferase (Kinase-Glo TM) Inhibition; Luciferin 4-monooxygenase (Photuris pensylvanica), Q27757; Kinase-Glo luciferase, ATP luminescence, 8 min; Potency, µM (highest dose often 38.3 µM), for the others: at the top dose activity change, negative = inhibition, hits mostly inhibitors; 200,000 compounds, 0.28% hits; AID 1379, 2008; active = well fitted inhibition curve with a large enough effect; inconclusive = small, poorly fitted or top-dose-only effect; note: potency is the fitted concentration of half-maximal effect; nearly all actives have a fitted effect of over 60% in size
#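 Compound is pinned into ATP-containing buffer (10 uM ATP, imidazole pH 7.2, 7 mM MgCl2). Kinase-Glo luciferase reagent is then added. Light output is recorded following an 8-min room-temperature incubation.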
# IMPase cell inh: qHTS Assay for Identifying the Cell-Membrane Permeable IMPase Inhibitors; 120,000 tested, under 10 active; Inositol monophosphatase 1 (Rattus norvegicus), P97697; CHO-M1 cells, IP1 accumulation, HTRF TR-FRET ratio; inhibition (IP1 accumulation), % at 46.1 µM; active = well fitted curve in the direction sought with a large enough effect in the signal ratio, not every such curve was filed as active; inconclusive = small, poorly fitted or top-dose-only effect, or a change in a side signal; inactive = no such curve, though single readings can be large or run the other way; the % refers to the signal ratio;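 note: cells stimulated with carbachol in lithium chloride buffer; plate controls were DMSO basal wells for no effect and reference inhibitor wells for full effect; higher means more IMPase inhibition seen as more IP1 and lower FRET ratio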
# Target sequence (P97697 whole entry, looked up): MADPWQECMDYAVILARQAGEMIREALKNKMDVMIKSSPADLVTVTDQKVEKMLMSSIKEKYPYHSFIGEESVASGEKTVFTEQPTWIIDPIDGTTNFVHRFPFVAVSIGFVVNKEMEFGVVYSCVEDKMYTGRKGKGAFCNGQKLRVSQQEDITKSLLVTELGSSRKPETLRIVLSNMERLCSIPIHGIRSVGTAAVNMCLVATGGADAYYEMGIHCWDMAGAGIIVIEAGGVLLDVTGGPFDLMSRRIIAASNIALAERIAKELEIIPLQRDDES
#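 Measured: the HTRF emission ratio (665/620 nm) plus the 620 nm donor channel, each fitted to the Hill equation to give AC50. Cells were CHO-M1 given compounds up to 46 uM and a 30 min carbachol stimulation at 37C.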
# ALDH1A1 block: qHTS Assay for Inhibitors of Aldehyde Dehydrogenase 1 (ALDH1A1); Potency, µM (highest dose often 75.3 µM), without a hit: at the highest dose activity, negative = inhibition, usual class: inhibitors; AID 1030, 2008; 220,000 compounds, 7.3% hits; Purified ALDH1A1, NADH fluorescence, propionaldehyde substrate;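 note: potency is the fitted concentration of half-maximal effect; plate controls were no enzyme wells and a reference inhibitor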
# Numbers without * were called inactive; ? = inconclusive; . = not tested or not shown; [ ] = dose if it differs, or a comment. Most compounds without a hit are left out; they make up all but 10% or so of the library. Unless noted, calls come from the whole dose curve; as a rule, active = well fitted inhibition curve with a large enough effect (not every such curve was filed as active); inconclusive = small, poorly fitted or top-dose-only effect, or another doubt; inactive = no such curve, though single readings can be large or run the other way. Unless noted, % is set by controls: 0 for no effect and ±100 for the full control effect.
SMILES,PNC assembly inh,HPGD block,LMNA splice mod,KinaseGlo FLuc,IMPase cell inh,ALDH1A1 block
C=C1C(C2(C)C=CC(=O)C(C)(C)C2CC(=O)OC)CC[C@@]2(C)C(c3ccoc3)OC(=O)C3OC132 (some centres undefined),.,-13.3%,-6.6%,1.3%,.,-0.3%
COC(=O)C(C(=O)OC)[C@@H](NC(=O)OCc1ccccc1)c1ccccc1,.,-6.7%,.,-5.9%,.,-15.7%
O=C(COC(=O)c1cccs1)Nc1cc(S(=O)(=O)N2CCOCC2)ccc1Cl,.,.,?,0.3%,.,-5.9%
COc1ccc(NC(=O)CC2SC(=NCc3ccccc3OC)NC2=O)cc1 (centres undefined),?,-0.1%,5.0%,1.5%,1.6,-2.6%
O=C1COc2ccc(N3C(=O)C=CC3=O)cc2N1,.,.,.,-0.3%,.,6.31µM*
Cn1cccc1/C=N/n1c(-c2ccccc2)n[nH]c1=S,10.6,14.1µM*,14.7%[0.0737 µM],-2.3%,-0.9,-13.7%
c1csc(-c2nn3c(C4COc5ccccc5O4)nnc3s2)c1 (centres undefined),-15.3,8.91µM*,-3.9%,5.2%,-1.8,8.91µM*
Cc1ccc(-n2c(SCCC(C)C)nc3sc4c(c3c2=O)CC(C)(C)OC4)cc1,.,.,.,.,-5.7,.
CCn1c(-c2cc(C3CC3)nc3ccccc23)n[nH]c1=S,-5.9,12.6µM*,16.6%,10.1%,.,?
Nc1ccc(N)c(Cl)c1,.,?,.,.,.,22.4µM*
CC(=O)c1cccc(-n2nnnc2SCC(=O)N2CCCC2)c1,-27.7,-15.4%,-7.5%,3.5%,5.9,-2.9%
OC(c1ccc(OCc2ccccc2)cc1)c1nnc(-c2ccccc2)o1 (centres undefined),-23.4,20µM*,?,20.1%,6.4,-1.9%
Cc1ccc(-n2c(N)c(C(=O)NCc3ccco3)sc2=S)cc1,-13.0,?,-7.1%,-7.3%,8.1,?
CCCCC(=O)Nc1ncc([N+](=O)[O-])s1,.,.,?,2.9%,.,-1.5%
OC[C@H]1NC[C@@H](O)[C@@H](O)[C@H]1O,.,-12.2%,.,-0.3%,-0.7,?
Cc1cc(SCC(=O)c2ccc(Br)cc2)cc(C)[o+]1,.,-13.2%,.,0.6%[7.66 µM],.,3.16µM*
CCN(CC)c1ccc(C=Nc2ccccc2)c(O)c1,-7.1,-28.1%,-8.8%,-7.4%,-0.4[0.0738 µM],3.55µM*
Cc1nc(N)sc1-c1csc(N(C)c2ccc(O)cc2)n1,8.9,14.1µM*,?,5.8%,7.8,14.1µM*
COc1ccc(-n2sc3c(c2=S)-c2cc(OC)ccc2NC3(C)C)cc1,-16.4,-29.2%,?,1.3%,-8.0,31.6µM*
CC1CCCN(c2nc(NCc3ccco3)nc(N)c2[N+](=O)[O-])C1 (centres undefined),15.7,-22.1%,?,-1.3%,.,2µM*
CC(C)Cn1c(-c2ccncc2)n[nH]c1=S,.,.,?,0.4%,.,-5.5%
CSC1=NC2(CCN(C(=O)NC3CCCCC3)CC2)N=C1c1ccc(C(C)(C)C)cc1,.,.,15.5%[46 µM],.,.,.
C=CCOC(=O)C(=O)/C=C/c1csc2ccccc12,.,.,.,.,.,10µM*
c1coc(-c2nnc3sc(Cc4cccs4)nn23)c1,13.5,?,-16.4%,-7.6%,0.9,20µM*
COc1ccc(CN=C2NC(=O)CC(C(=O)Nc3cc(C)cc(C)c3)S2)cc1 (centres undefined),-83.9*,1.0%,?,-0.7%,.,4.8%
SMILES,PNC assembly inh,HPGD block,LMNA splice mod,KinaseGlo FLuc,IMPase cell inh,ALDH1A1 block
COc1cc2c3c(c1)C1(C(=O)N3C(C)(C)C=C2C)C(C#N)=C(N)Oc2cc(C)oc(=O)c21 (centres undefined),-27.9,-8.5%,?,-0.8%,13.2,3.98µM*
Cc1ccc(NC(=S)Nn2cnnc2)cc1,.,.,-15.9%[9.22 µM],-2.0%,.,3.55µM*
CC(=O)Nc1nonc1-c1nnc(SCC(=O)Nc2cccc(C)c2C)n1-c1ccccc1,.,.,1.4%[46 µM],.,.,.
C/C(=N\N1C(=O)CSC1=S)c1ccc(Br)cc1,.,.,?,-1.0%,.,25.1µM*
O=C1CCCC2=C1C1(O)C(=O)c3ccccc3C1(O)O2 (centres undefined),3.7,-1.6%,22.7%,1.9%,0.6,3.98µM*
COc1ccc(OC)c(NC(=O)C(=O)N/N=C/c2ccccc2[N+](=O)[O-])c1,2.9,-6.0%,1.2%[0.0737 µM],2.4%,-0.1,-4.4%
CC1=C(/C=C\C(=O)O)C(C)(C)CCC1,.,-1.2%,.,-4.2%[7.66 µM],.,-4.3%[13.5 µM]
O=C(/C=C/c1ccco1)c1ccc(O)cc1,.,.,.,-10.1%,.,15µM*
COc1ccc(C(=O)NCc2ccc3[nH]c(C)cc3c2)cc1OC,.,.,.,-10.0%,.,20µM*
COc1cc(-c2nc3c(c(C)nn3-c3ccccc3)c3cc(OC)c(OC)cc23)ccc1O,-108.8*,?,8.6%[0.0737 µM],-1.5%,3.7,?
COc1ccc2c(c1)C(=O)[C@@H](OC(=O)Nc1cc(OC)c(OC)c(OC)c1)[C@H](c1ccc(OC)c(Br)c1)O2,.,-4.3%,.,-0.7%,.,2.0%
COc1ccc(C2C3=C(CC(C)(C)CC3=O)Nc3c2c(=O)[nH]c(=O)n3Cc2ccccc2)cc1OC (centres undefined),-84.6*,?,11.3%,1.4%,4.2,-6.2%
O=C(Cn1c(-c2cccs2)cc2cc(Cl)ccc21)N1CCCCC1,.,.,-12.0%[46 µM],.,.,.
Cc1cc(N)c2ccccc2n1,.,.,.,-2.6%,.,-2.6%
Cc1cc(=O)[nH]c2cc3oc4ccccc4c3cc12,.,-20.8%,.,-3.1%[7.66 µM],.,-2.3%[13.5 µM]
CCCn1c(SCC(=O)Nc2ccccc2-c2ccccc2)nnc1-c1ccoc1C,14.0,-1.5%,?,-3.6%,-3.5,31.6µM*
O=C(CN1CCCCCC1)Nc1ccc(S(=O)(=O)N2CCOCC2)cc1,.,.,.,-0.1%,.,10.5%
CC1(c2ccc(Cl)cc2)CC(C)(C)N(C(=O)c2cccc(F)c2)c2ccccc21 (centres undefined),.,.,.,.,-5.4,.
CCCN(C(=O)CCc1nc(-c2ccc(OC)cc2)no1)c1ccccc1F,.,.,.,.,5.0,.
Oc1ccccc1/C=N/NC(=S)NC1CC2C=CC1C2 (centres undefined),.,.,?,.,.,25.1µM*
O=C(CC(c1ccccc1)c1cc(Br)ccc1O)N1CCCC1 (centres undefined),.,.,.,0.1%,.,-13.6%
